Source: PubChem
Sm TGR block – S. mansoni TGR enzyme inhibition | purified TGR, DTNB reduction, TNB absorbance 405 nm | Potency, µM (highest dose often 114 µM), for inactives: top-dose activity change, negative = inhibition, usual class: inhibitors | Q962Y6 | 360,000 compounds, 3% hits; note: potency is the fitted concentration of half-maximal effect; nearly all actives have a fitted effect of over 60% in size
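TGR 20 nM + NADPH 100 uM (dispensed conc.), cpd preinc 15 min RT; start with NADPH (500 uM addition) then DTNB (15 mM addition). Kinetic TNB absorbance, 405 nm filter. Four-parameter Hill fit across titration.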
HCMV inh – inhibitors of human cytomegalovirus | HFF cells, HCMV-luciferase reporter, 72 h; active compounds read low | 410,000 compounds, 4.5% hits | activity change, negative = inhibition, % at 57.5 µM; in the data active = activity change below about -60%; inconclusive = no clear call, values can overlap the other calls; inactive = above about -39%
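Screen run at 2 compound doses on HFFs infected with reporter HCMV, MOI 1 PFU/cell. Luciferase activity from cell lysates at 72 h post infection gave inhibition relative to buffer-only and Salinomycin wells.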
FBPA Giardia inh – Giardia lamblia aldolase inhibition; A8B2U2; purified Giardia FBPA; Potency, µM (top dose mostly 59.6 µM), without a hit: at the highest dose activity, negative = inhibition, hits mostly inhibitors; 290,000 compounds, 0.71% hits; AID 2451; note: potency is the fitted concentration of half-maximal effect; nearly all actives have a fitted effect of over 55% in size
Target sequence (A8B2U2 whole entry, looked up): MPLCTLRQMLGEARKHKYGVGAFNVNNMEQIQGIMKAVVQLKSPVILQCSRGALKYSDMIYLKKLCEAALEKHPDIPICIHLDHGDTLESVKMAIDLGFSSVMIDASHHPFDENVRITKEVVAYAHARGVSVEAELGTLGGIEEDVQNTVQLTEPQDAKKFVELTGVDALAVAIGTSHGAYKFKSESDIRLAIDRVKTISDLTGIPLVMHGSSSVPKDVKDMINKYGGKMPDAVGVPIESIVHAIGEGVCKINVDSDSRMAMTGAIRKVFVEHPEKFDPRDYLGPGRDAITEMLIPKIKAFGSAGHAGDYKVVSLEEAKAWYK
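40 nM FBPA preincubated 10 min at RT with compound (up to 57.5 uM final), then substrate plus GAPDH/TPI/NAD/arsenate coupling and diaphorase/resazurin added. Fluorescence read after 20 min at RT, 525/598 nm.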
FMDV antiviral – foot and mouth disease virus antiviral activity; FMDV antiviral cell-based qHTS; Potency, µM (titrated, usually from 57.9 µM), for inactives: at the highest dose activity change, negative = inhibition, hits mostly inhibitors; 410,000 compounds, 1.2% hits; calls by dose curve; tested in HEK293T cells; note: read-out not given here; potency is the fitted concentration of half-maximal effect; nearly all actives have a fitted effect of over 45% in size
RE007 growth inh – less growth of the S. pombe RE007 Vpr strain; AID 651644; 360,000 compounds, 0.21% hits; S. pombe RE007 Vpr strain, BacTiter-Glo ATP luminescence, 24 h; Potency, µM (top dose mostly 92.2 µM), for inactives: at the highest dose activity change, negative = less growth, usual class: inhibitors; active = well fitted falling curve with a large enough effect; inconclusive = small, poorly fitted or top-dose-only effect; inactive = no such curve, though single readings can be large or run the other way; note: potency is the fitted concentration of half-maximal effect; nearly all actives have a fitted effect of over 50% in size
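Fission yeast strain RE007, carrying one chromosomally integrated HIV-1 vpr copy, was seeded at OD 0.01 in PMG+AL medium with 23 nL pinned compound. After 24 h at 30 °C and 99% humidity, viability was read by BacTiter-Glo luminescence.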
Tb PYK inh – T. brucei pyruvate kinase inhibition. Q57TT1. TbPYK enzyme, Kinase-Glo Plus ATP luminescence, 45 min. Potency, µM (top dose mostly 76.8 µM), for inactives: top-dose activity, negative = inhibition, usual class: inhibitors. 410,000 compounds, 0.12% hits; note: potency is the fitted concentration of half-maximal effect; nearly all actives have a fitted effect of over 50% in size
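Screened from lowest to highest concentration, compounds were pinned into TbPYK/substrate mixtures, and ADP (130 uM final) was added. Plates sat at room temperature for 45 min prior to Kinase-Glo Plus detection by luminescence.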
* = called active by the depositor; ? = inconclusive; · = no result shown; ! = repeats disagree; [ ] = another dose, or the depositor's remark. The list is not random: actives were taken first. Their share in the collection is about 7.7%. Unless noted, calls come from the whole dose curve; as a rule, active = well fitted curve in the direction sought with a large enough effect; inconclusive = small, poorly fitted or top-dose-only effect, or another doubt; inactive = no such curve, though single readings can be large; an effect the other way counts as inactive or inconclusive. % is set by controls: 0 for no effect and ±100 for the full control effect.

SMILES	Sm TGR block	HCMV inh	FBPA Giardia inh	FMDV antiviral	RE007 growth inh	Tb PYK inh
COc1ccc(NC(=O)C2Cc3c(-c4cccc(F)c4)ccnc3O2)cc1 (stereo not given)	·	-81*	·	-15%	-16%	-2%
CCOCc1cc(CN2CCN(c3cccc(C(F)(F)F)c3)CC2)c(O)c2ncccc12	-17%	-100*	·	?	·	4%
CCOC(=O)N1CCN(C(=O)CS(=O)Cc2nc(-c3ccc(OC)c(OC)c3)oc2C)CC1 (stereo not given)	45µM*	-17	·	-11%	-4%	0%
Cc1ccc(Cn2cc(S(=O)(=O)c3cccc(Cl)c3)c(=O)c3cc(F)c(N4CCCCC4)cc32)cc1	0%	?	·	9%	·	3%
Cn1c(=O)c(=O)n(C)c2cc(N3CCOCC3)c(NS(=O)(=O)c3ccc(Br)cc3)cc21	25µM*	-16	?	4%	1%	-12%
Cc1c(C(=O)NC2CCCC2)sc2ncnc(NCCN(C)C)c12	·	·	·	-5%	·	·
NC(=S)c1ccc[n+]([C@@H]2O[C@@H](COP(=O)([O-])OP(=O)(O)OC[C@H]3O[C@@H](n4cnc5c(N)ncnc54)[C@H](OP(=O)(O)O)[C@H]3O)C(O)C2O)c1 (stereo not given in full)	·	·	1%	·	·	·
O=c1cc(CN2CCN(Cc3ccccc3)CC2)c2cc3c(cc2o1)CCC3	35µM*	16	3%	-21%	-12%	2%
Cc1ccc(-c2noc(CNC(=O)COc3cc(C)c(Br)c(C)c3)n2)cc1	10%	-30	·	-15%	·	5%
CCOc1ccc2nc(C)cc(Nc3cccc([N+](=O)[O-])c3)c2c1	-8%	-97*	-13%	-19%	-15%	-12%
O=C1CC(N2CCC(O)(c3ccc(Cl)cc3)CC2)C(=O)N1Cc1ccc(N2CCCC2=O)cc1 (stereo not given)	32µM*	-23	9%	?	-21%	-3%
COc1ccccc1C(=O)N(Cc1cc2cc3c(cc2nc1N(C)C)OCO3)CC1CCCO1 (stereo not given)	·	·	·	11%	·	·
Cc1ncc(C[n+]2csc(CCOP(=O)(O)OP(=O)(O)O)c2C)c(N)n1	·	·	3%	·	·	0%
CC(C)Cc1cc(C(=O)NCC2Cc3cc(F)cc(-c4ccccn4)c3O2)no1 (stereo not given)	·	·	·	6%	·	·
CC(Oc1ccc(F)cc1)C(=O)Nc1ccc2ccccc2c1 (stereo not given)	9%	-67*	-1%	9%	8%	0%
CC(C)c1oc(=O)cc2c1[C@@H](O)[C@H]1OC(=O)[C@@]3(C)CC[C@@H](O)[C@@]2(C)C13 (stereo not given in full)	3%	-97*	3%	?	-4%	0%
O=C(CN1CCN(c2ccccc2)CC1)N1N=CCC1c1ccccc1 (stereo not given)	2%	-7	-2%	-4%	2%	-3%
O=C(c1ccco1)n1nc(-c2ccccc2)nc1NCc1ccccc1Cl	6%	-25	·	0%	·	12%
CSc1ccccc1NC(=O)CN(C)CC(=O)NCc1ccccc1	0%	-84*	-1%	-6%	10%	-1%
Cc1ccc(C)c(Nc2nn3c(=O)c4ccc(C(=O)NCc5cccnc5)cc4nc3s2)c1	7%	4	-12%	-7%	5%	-2%
COC(=O)c1ccc(NC(=O)c2c(NCc3ccc(C)o3)sc3c2CCCC3)cc1	?	-2	·	12%	·	?
Cc1ccc(S(=O)(=O)c2nc(-c3ccccc3F)oc2N2CCCCC2)cc1	45µM*	-9	·	27%	·	2%
CCOC(=O)c1ccc(NC(=O)CCc2c(C)nc3cc(-c4ccc(OC)cc4OC)nn3c2C)cc1	5%	9	·	-3%	·	-1%
Cc1nn(C)c(Oc2ccccc2)c1CCNC(=O)C(C)(C)C	6%	-83*	4%	-14%	10%	5%
CCc1ccccc1NC(=O)CN(C)Cc1c(O)ccc2ccccc12	0.71µM*	-23	-12%	-9%	?	23%
COc1ccccc1Nc1nn2c(=O)c3ccc(C(=O)NCc4cccs4)cc3nc2s1	-3%	-97*	·	?	·	4%
O=C(NC(Cc1ccccc1)C(=O)NC(Cc1ccccc1)C(=O)O)c1ccccc1 (stereo not given)	28µM*	-24	1%	-7%	14%	1%
CCOc1cc(NC(=S)NCCCN2CCOCC2)c(OCC)cc1NC(=O)c1ccco1	35µM*	16	-18%	-7%	3%	-9%
O=S(=O)(c1ccc2[nH]c3c(c2c1)CCCCC3)N1CCN(c2cccc(Cl)c2)CC1	11%	13	·	0%	·	-3%
CCN(CC)S(=O)(=O)c1ccc2[nH]cc(C(=O)NCCCN3CCCCC3C)c(=O)c2c1 (stereo not given)	6%	-73*	2%	·	-4%	2%
